Beta cell apopt – inhibitors of cytokine-induced beta cell apoptosis, primary screen, luminescence; protection from apoptosis, % (no concentration beside the values); INS-1E cytokine-induced death, ATP luminescence, 48 h; percent of positive-control rescue, neutral wells zero; AID 435005, 2010; 300,000 compounds, 0.8% hits;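 active means Every replicate reaches about 75%, or at least half do and their mean reaches it too, limit read from the data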;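 further: higher means more ATP so stronger rescue from cytokine killing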
Gli-Sufu antag – Gli-Sufu pathway antagonists, primary screen, luciferase luminescence, Sufu-KO-LIGHT cells, uHTS. Sufu-KO-LIGHT fibroblasts, Gli luciferase reporter luminescence. inhibition, % at 5 µM. 340,000 compounds, 0.74% hits;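 active means inhibition above about 55%, limit read from the data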
PAX8 reporter – inhibitors of PAX8-driven TPO luciferase reporter, primary screen, RMG-I cells, single concentration; inhibition, % at 12.6 µM; AID 652154, 2013; SteadyGlo, 24 h; 360,000 compounds, 1.2% hits;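 active means mean replicate inhibition at least 60% with every replicate also reaching 60%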;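 further: luciferase light reporting Pax8 driven TPO promoter activity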
CSC inhib – cancer stem cell viability inhibitors, primary screen, luminescence | AID 2717, 2010 | cancer stem cell-like cells viability | inhibition, % at 7.5 µM | 300,000 compounds, 1.1% hits; in the data active means inhibition above about 75%; tested in HMLE shEcad cells
Shn3 3UTR inh – reduction of Shn3 3'UTR firefly luciferase signal, primary screen, Schnurri-3 inhibitor project, cell-based, Clone20 osteoblasts, set 2 | Clone20 osteoblast Shn3 3'UTR firefly luciferase, 24 h | inhibition, % at 12.5 µM | 360,000 compounds, 0.52% hits | AID 588674, 2011;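 active means mean inhibition of at least 75% with every replicate also reaching 75%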
Mdm2 MdmX PPI – inhibitors of human Mdm2-MdmX association, primary screen, cell-based, luminescence, split luciferase, SaOS-2, uHTS. Protein Mdm4 (Homo sapiens) + E3 ubiquitin-protein ligase Mdm2 (Homo sapiens), …. 330,000 compounds, 3% hits. AID 485346, 2010. SaOS-2 split-luciferase Mdm2/MdmX complementation. inhibition, % at 8 µM;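 active means inhibition of at least 50% at 8 µM in the primary screen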
Mdm2 MdmX conf – Mdm2-MdmX complex disruptors, retested hits, confirmation, luminescence, single concentration; Mdm2-MdmX binding, luminescent assay; inhibition, % at 8 µM; 10,000 compounds, 55% hits; shares compounds with Mdm2 MdmX PPI; in the data active means inhibition above about 40%
FLuc counter – full-length luciferase signal inhibition, confirmation, counter-screen for Mdm2/MdmX interaction inhibitor project, cell-based, single concentration, SaOS-2 | shares compounds with Mdm2 MdmX PPI | inhibition, % at 8 µM | AID 504607, 2011 | 6,200 compounds, 77% hits | SaOS-2 full-length luciferase counterscreen, luminescence;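 active means mean inhibition at 8 µM reaching about 37%, which flags the compound as non-specific, limit read from the data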;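 further: p53-null SaOS-2 cells with luciferase driven by a doxycycline-inducible promoter; compound on cells about two nights before reading with doxycycline added after day one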
Hits are given with their value; i = inactive; ? = inconclusive; nt = not tested or not shown. In the library only some 4% were active in any assay of this set; here they are far more common.

SMILES	Beta cell apopt	Gli-Sufu antag	PAX8 reporter	CSC inhib	Shn3 3UTR inh	Mdm2 MdmX PPI	Mdm2 MdmX conf	others
Nc1nnnn1/N=C/C(Br)=C/c1ccccc1	i	i	93.0	122.0	97.3	100.4	92.8	FLuc counter=50.0
O=C(Cn1cnc2c(nnn2-c2cccc(F)c2)c1=O)Nc1ccc2c(c1)OCCO2	nt	i	nt	i	i	52	i
CC1CCN(S(=O)(=O)c2ccc(NC(=O)c3ccncc3)cc2)CC1	i	i	i	i	i	i	nt
O=c1/c(=C\c2ccc(O)cc2)sc2n1C(c1ccccc1)C(c1ccccc1)=NN=2 (stereo not drawn)	i	i	nt	i	i	79	43	FLuc counter=51
C/C=C/c1ccc([C@@H]2[C@@H](CO)N(C(C)=O)[C@H]2CN(CC)C(=O)CN(C)C)cc1	nt	nt	i	nt	nt	nt	nt
O=C(c1ccccc1F)N1CC(=O)N2[C@H](CO)[C@H](c3ccc(-c4ccc(F)cc4)cc3)[C@@H]2C1	nt	nt	i	nt	nt	nt	nt
O=C(Nc1cccc(-c2csc(Nc3ccc(Cl)cc3)n2)c1)c1cccc(C(F)(F)F)c1	i	i	i	i	i	58	i
N#C[C@@H]1[C@@H](c2ccc(C#CC3CCCCC3)cc2)[C@@H](CO)N1C(=O)Cc1ccccn1	nt	nt	i	nt	nt	nt	nt
COc1ccc(C(=O)O/N=C(\N)c2ccccn2)cc1	i	i	121	i	i	97	94	FLuc counter=i
COc1ccc(CCNC(=O)c2cc3c(=O)n4cccc(C)c4nc3n(Cc3ccco3)c2=N)cc1OC	105.0	i	i	i	i	100.3	95.5	FLuc counter=i
O=C(N[C@@H]1CC[C@H](CCn2cc(-c3cccnc3)nn2)O[C@@H]1CO)c1ccccc1F	nt	nt	i	nt	nt	nt	nt
COc1ccccc1NC(=O)c1cc(-c2cc(OC)c(OC)c(OC)c2)nc2ccccc12	i	i	i	i	i	55	i
C#CCOCCOCCOCCNc1nc(N2CCN(C(=O)CCCCCCCCCCNC(=O)Cn3cc(CCCCCN)nn3)CC2)nc(N2CCN(C(=O)CCCCCCCCCCNC(=O)[C@@H]([C@H](C)O)n3cc(C)nn3)CC2)n1	i	i	nt	i	i	i	nt
Cc1ccc(S(=O)(=O)Nc2cccc3c2O[C@H](CN(C)Cc2ccccc2)[C@@H](C)CN([C@@H](C)CO)C3=O)cc1	nt	nt	i	nt	nt	nt	nt
N#C[C@H]1[C@@H](c2ccccc2-c2ccccc2)[C@@H](CO)N1C(=O)NC1CCCC1	nt	nt	i	nt	nt	nt	nt
Cc1ccc(OCc2ccc(C(=O)Nc3cc(C)on3)o2)c([N+](=O)[O-])c1	i	i	i	i	i	i	nt
CCC(C)(C)C(=O)O[C@H]1C[C@@H](C)C=C2C=C[C@H](C)[C@H](CC[C@@H]3C[C@@H](O)CC(=O)O3)[C@H]21	i	i	i	i	i	55	i
CCOC(=O)c1ccc(-c2c(-c3ccc(OC)cc3)oc(=O)c3cc(OC)c(OC)cc23)cc1F	i	i	i	i	i	i	nt
CC1=C(C(=O)Nc2ccccc2)C(c2ccco2)C(C#N)=C(SCc2ccccc2)N1 (stereo not drawn)	i	nt	nt	?	nt	i	nt
COCC#Cc1ccc([C@H]2[C@@H](CO)N3C(=O)CN(C(=O)C4CCOCC4)C[C@H]23)cc1	nt	nt	i	nt	nt	nt	nt
COc1ccc(CN(C)C[C@@H]2OCCCC[C@H](C)Oc3ccc(NC(=O)NC(C)C)cc3C(=O)N([C@@H](C)CO)C[C@@H]2C)cc1	nt	nt	i	nt	nt	nt	nt
O=C1c2ccccc2OC2(C=Cc3ccccc3O2)N1Cc1ccccc1 (stereo not drawn)	i	i	nt	nt	i	54	48	FLuc counter=40
O=S1(=O)c2ccc(Br)cc2N2CCC[C@@H]2CN1Cc1ccc(Cl)cc1	nt	i	i	nt	i	nt	nt
CCOc1ccccc1/C=N\Nc1cnn(Cc2ccccc2)c(=O)c1Cl	i	i	i	i	i	53	i
COCC(=O)N(C)C[C@@H]1Oc2cc(C#CCC3CCCC3)ccc2S(=O)(=O)N([C@H](C)CO)C[C@H]1C	nt	nt	i	nt	nt	nt	nt
